In PubChem BioAssay (EPA / NIEHS):
The source made the active and inactive calls. Rule for the calls: active = hit-call score of the fitted dose curve at least 0.9, where 1 is the maximum; inactive = score below 0.9.

Legend:
[1] = ATG_CRE_CIS: Attagene CIS-FACTORIAL HepG2 Assay for human cAMP Responsive Element (CRE) binding protein 3 (AID 2282926); settings: HepG2 CRE cis-reporter, Attagene multiplexed mRNA; actives raise or lower the signal
Summary of the method: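 Cells carrying cis-regulated reporter constructs respond through their own endogenous factors. After 24 h treatment, RNA is reverse-transcribed, amplified, labelled and sized by capillary electrophoresis; up- and down-regulation are both scored against vehicle.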

[2] = ATG_DR4_LXR_CIS: Attagene CIS-FACTORIAL HepG2 Assay for human Liver X Receptor (LXR), DR4 submotif (AID 2282929); settings: HepG2 Attagene DR4 cis-reporter, mRNA transcription; actives raise or lower the signal
Summary of the method: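 Readout: reporter transcript fluorescence after RT-PCR and capillary electrophoresis, fitted bidirectionally against DMSO controls. Human HepG2 liver cells carried transiently transfected multiplexed reporter constructs; endogenous transcription factor activity measured 24 h post-dosing.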

[3] = ATG_AP_1_CIS: Attagene CIS-FACTORIAL HepG2 Assay for human Activator Protein 1 (AP-1) (AID 2282931); settings: HepG2 Attagene cis-factorial AP-1 reporter mRNA; actives raise or lower the signal
Summary of the method: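 Reporter transcripts were measured 24 h after dosing by RT-PCR and capillary electrophoresis of fluorescent fragments. Cells: HepG2 carrying transfected cis-regulated reporter constructs reading endogenous factor activity. Gain or loss fitted against DMSO.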

[4] = ATG_AP_2_CIS: Attagene CIS-FACTORIAL HepG2 Assay for human Activator Protein 2 (AP-2) (AID 2282932); settings: HepG2 AP-2 cis-reporter, Attagene transcription factor profiling; actives raise or lower the signal
Summary of the method: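 Assay in transfected HepG2 with promoter-regulated reporters, 24 h incubation after dosing. Signal is reporter mRNA fluorescence (RT-PCR, capillary electrophoresis), analysed for both increases and decreases relative to DMSO controls.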

[5] = target: Transcription factor E2F1 (Homo sapiens) (UniProt Q01094); test: ATG_E2F_CIS: Attagene CIS-FACTORIAL HepG2 Assay for human E2F Transcription Factor 1 (AID 2282935); settings: HepG2 Attagene cis-reporter, E2F reporter RNA transcripts; actives raise or lower the signal
Summary of the method: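 In this cis-factorial format, endogenous factor activity drives transfected reporters in HepG2; transcripts collected at 24 h are quantified by fluorescence after RT-PCR and capillary separation.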

[6] = ATG_M_61_CIS: Attagene CIS-FACTORIAL HepG2 Assay for M61 Transcription Factor (Internal Marker) (AID 2282937); settings: HepG2 Attagene CIS-FACTORIAL M61 internal marker reporter; actives raise or lower the signal
Summary of the method: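 Readout: fluorescent reporter mRNA fragments resolved by capillary electrophoresis after RT-PCR. Transiently transfected human HepG2 cells carried MRTU constructs reporting endogenous TF activity; 24 h chemical exposure; gain or loss of signal fitted relative to DMSO.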

[7] = ATG_EGR_CIS: Attagene CIS-FACTORIAL HepG2 Assay for human Early Growth Response 1 (EGR1) (AID 2282938); settings: HepG2 Attagene CIS-FACTORIAL EGR reporter mRNA; actives raise or lower the signal
Summary of the method: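 Read-out: fluorescent reporter-mRNA fragments resolved by capillary electrophoresis after RT-PCR, 24 h post-dose in transiently transfected HepG2. Endogenous transcription-factor activity reported via cis-element-regulated reporter units; gain or loss fitted relative to DMSO.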

[8] = ATG_M_19_CIS: Attagene CIS-FACTORIAL HepG2 Assay for M19 Transcription Factor (Internal Marker) (AID 2282939); settings: HepG2 Attagene CIS-FACTORIAL M19 internal marker reporter; actives raise or lower the signal
Summary of the method: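 HepG2 cells transiently transfected with cis-regulated multiple reporter transcription units were dosed for 24 h; reporter mRNA was quantified by RT-PCR, 6-FAM primer-extension labelling, HpaI digestion and capillary electrophoresis, with bidirectional fitting against DMSO baseline.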

[9] = ATG_Ets_CIS: Attagene CIS-FACTORIAL HepG2 Assay for human Erythroblast Transformation Specific (ETS) (AID 2282941); settings: HepG2 ETS cis-reporter transcription, actives raise or lower the signal
Summary of the method: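 Endogenous transcription factor activity read as reporter mRNA via RT-PCR and capillary electrophoresis, with gain or loss fitted bidirectionally against DMSO. Human HepG2 liver cells, transiently transfected CIS reporter constructs, 24 h exposure.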

[10] = target: Hepatocyte nuclear factor 3-beta (Homo sapiens) (UniProt Q9Y261); test: ATG_FoxA2_CIS: Attagene CIS-FACTORIAL HepG2 Assay for human Forkhead box A2 (FOXA2) (AID 2282942); settings: HepG2 cis-reporter transcription factor activity, 24 h; actives raise or lower the signal
Summary of the method: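 Readout: fluorescent reporter transcripts resolved by capillary electrophoresis after RT-PCR. Transiently transfected HepG2, 24 h compound exposure, endogenous TF activity at cis promoter elements. Gain or loss of signal fitted relative to DMSO.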

[11] = ATG_GATA_CIS: Attagene CIS-FACTORIAL HepG2 Assay for human GATA Binding Protein (AID 2282944); settings: HepG2 GATA cis-element reporter, Attagene multiplex mRNA; actives raise or lower the signal
Summary of the method: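 HepG2 cells transiently transfected with multiplexed cis-element reporter units reflecting endogenous transcription factor activity; reporter mRNA measured after 24 h dosing by RT-PCR, 6-FAM labeling, HpaI digestion and capillary electrophoresis. Bidirectional fitting versus DMSO baseline.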

[12] = ATG_GLI_CIS: Attagene CIS-FACTORIAL HepG2 Assay for human Zinc Finger Protein GLI1 (AID 2282945); settings: HepG2, Attagene cis-factorial reporter mRNA, GLI element; actives raise or lower the signal
Summary of the method: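 HepG2 cells transiently transfected with cis-promoter multiplexed reporter units report endogenous transcription factor activity. After 24 h chemical exposure, reporter mRNA was quantified by RT-PCR, 6-FAM labelling, HpaI digestion and capillary electrophoresis, with bidirectional fitting against DMSO.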

[13] = ATG_ISRE_CIS: Attagene CIS-FACTORIAL HepG2 Assay for human Interferon Regulatory Factor 1 (IRF1) binding to an Interferon-Stimulated Response Element (ISRE) (AID 2282948); settings: HepG2 ISRE cis-reporter (Attagene), mRNA transcription readout; actives raise or lower the signal
Summary of the method: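 Endogenous transcription factor activity read as reporter transcript abundance via RT-PCR and capillary electrophoresis. HepG2 cells transiently transfected, 24 h chemical exposure. Gain or loss fitted against DMSO baseline.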

[14] = ATG_M_32_CIS: Attagene CIS-FACTORIAL HepG2 Assay for M32 Transcription Factor (Internal Marker) (AID 2282949); settings: HepG2 Attagene cis-factorial M32 reporter, mRNA; actives raise or lower the signal;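 note: background control marker of the multiplexed CIS panel rather than a real target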
Summary of the method: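 Using DMSO as baseline, bidirectional curve fits were applied to reporter mRNA signals. These came from transiently transfected HepG2 cells exposed for 24 h, with RNA analysed by RT-PCR, FAM primer extension, HpaI digestion and CE.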

[15] = ATG_M_06_CIS: Attagene CIS-FACTORIAL HepG2 Assay for M06 Transcription Factor (Internal Marker) (AID 2282950); settings: HepG2 Attagene CIS-FACTORIAL M06 internal marker reporter; actives raise or lower the signal
Summary of the method: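 HepG2 cells transiently transfected with cis-regulated multiple reporter transcription units were exposed to chemical for 24 h; reporter mRNA was quantified by RT-PCR, 6-FAM primer labelling, HpaI digestion and capillary electrophoresis, fitted bidirectionally against DMSO.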

[16] = ATG_MRE_CIS: Attagene CIS-FACTORIAL HepG2 Assay for human Metal Responsive Element (MRE) (AID 2282954); settings: HepG2 MRE cis-reporter transcription, Attagene multiplex; actives raise or lower the signal
Summary of the method: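 Readout: capillary electrophoresis of 6-FAM-labelled, HpaI-digested RT-PCR reporter products. System: HepG2 cells carrying transient multiplexed cis reporters, dosed 24 h. Analysis: bidirectional fit, DMSO baseline.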

[17] = target: Paired box protein Pax-6 (Homo sapiens) (UniProt P26367); test: ATG_Pax6_CIS: Attagene CIS-FACTORIAL HepG2 Assay for human Paired Box 6 (PAX6) (AID 2282956); settings: HepG2 CIS-FACTORIAL PAX6 reporter transcription, RNA readout; actives raise or lower the signal
Summary of the method: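 Read-out is reporter transcript level, measured by RT-PCR with fluorescent primer extension and capillary electrophoresis after 24 h dosing of transfected HepG2 cells. Activity in either direction fitted relative to DMSO control.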

[18] = ATG_PXRE_CIS: Attagene CIS-FACTORIAL HepG2 Assay for human Pregnane X Receptor Element (PXRE) (AID 2282957); settings: HepG2 Attagene CIS-FACTORIAL PXRE reporter, mRNA; actives raise or lower the signal
Summary of the method: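 Endogenous transcription factor activity in HepG2 was gauged through induction of reporter mRNA driven by a cis-regulating promoter element, sampled 24 h post-treatment. Activity was fitted in both directions against DMSO negative control.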

[19] = target: Transcription factor Sp1 (Homo sapiens) (UniProt P08047); test: ATG_Sp1_CIS: Attagene CIS-FACTORIAL HepG2 Assay for human Specificity Protein 1 (Sp1) (AID 2282961); settings: HepG2 Sp1 cis-reporter transcription, actives raise or lower the signal
Summary of the method: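 Read-out: fluorescence of 6-FAM-labeled, HpaI-digested RT-PCR products separated by capillary electrophoresis. HepG2 cells carried transfected cis-element reporter units and were exposed to chemicals for 24 h; gain or loss of signal fitted relative to DMSO.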

[20] = target: Signal transducer and activator of transcription 3 (Homo sapiens) (UniProt P40763); test: ATG_STAT3_CIS: Attagene CIS-FACTORIAL HepG2 Assay for human Signal Transducer and Activator of Transcription 3 (STAT3) (AID 2282963); settings: HepG2, Attagene cis-factorial STAT3 reporter transcription; actives raise or lower the signal
Summary of the method: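 Uses human liver HepG2 transiently carrying cis-regulated reporter transcription units. Following 24 h dosing, reporter mRNA induction was detected by RT-PCR and capillary electrophoresis, analysed bidirectionally versus DMSO.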

Measured: AC50

Paired box protein Pax-6 (Homo sapiens), sequence (P26367 whole entry, looked up): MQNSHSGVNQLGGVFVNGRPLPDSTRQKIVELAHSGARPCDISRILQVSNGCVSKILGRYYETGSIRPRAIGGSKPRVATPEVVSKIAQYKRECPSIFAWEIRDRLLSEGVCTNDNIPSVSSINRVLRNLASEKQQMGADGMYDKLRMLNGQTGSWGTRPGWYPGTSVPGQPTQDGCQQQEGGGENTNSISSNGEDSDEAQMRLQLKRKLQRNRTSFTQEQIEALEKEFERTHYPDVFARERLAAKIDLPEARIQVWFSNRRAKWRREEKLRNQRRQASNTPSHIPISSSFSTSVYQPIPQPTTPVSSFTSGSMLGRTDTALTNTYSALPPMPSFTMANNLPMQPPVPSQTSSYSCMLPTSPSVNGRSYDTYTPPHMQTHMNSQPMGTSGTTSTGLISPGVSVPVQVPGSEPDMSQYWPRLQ
Transcription factor E2F1 (Homo sapiens), sequence (Q01094 whole entry, looked up): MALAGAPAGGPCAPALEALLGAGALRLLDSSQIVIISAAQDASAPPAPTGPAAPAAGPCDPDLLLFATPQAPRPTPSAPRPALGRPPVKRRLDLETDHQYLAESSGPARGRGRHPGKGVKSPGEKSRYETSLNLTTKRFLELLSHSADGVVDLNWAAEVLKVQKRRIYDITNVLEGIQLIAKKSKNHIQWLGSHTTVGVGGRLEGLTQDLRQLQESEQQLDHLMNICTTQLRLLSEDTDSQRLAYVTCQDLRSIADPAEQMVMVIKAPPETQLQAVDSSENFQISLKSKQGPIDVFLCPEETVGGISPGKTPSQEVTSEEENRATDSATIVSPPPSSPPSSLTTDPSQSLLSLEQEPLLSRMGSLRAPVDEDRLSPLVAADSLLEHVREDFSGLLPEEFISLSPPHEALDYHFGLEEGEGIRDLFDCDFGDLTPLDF
Hepatocyte nuclear factor 3-beta (Homo sapiens), sequence (Q9Y261 whole entry, looked up): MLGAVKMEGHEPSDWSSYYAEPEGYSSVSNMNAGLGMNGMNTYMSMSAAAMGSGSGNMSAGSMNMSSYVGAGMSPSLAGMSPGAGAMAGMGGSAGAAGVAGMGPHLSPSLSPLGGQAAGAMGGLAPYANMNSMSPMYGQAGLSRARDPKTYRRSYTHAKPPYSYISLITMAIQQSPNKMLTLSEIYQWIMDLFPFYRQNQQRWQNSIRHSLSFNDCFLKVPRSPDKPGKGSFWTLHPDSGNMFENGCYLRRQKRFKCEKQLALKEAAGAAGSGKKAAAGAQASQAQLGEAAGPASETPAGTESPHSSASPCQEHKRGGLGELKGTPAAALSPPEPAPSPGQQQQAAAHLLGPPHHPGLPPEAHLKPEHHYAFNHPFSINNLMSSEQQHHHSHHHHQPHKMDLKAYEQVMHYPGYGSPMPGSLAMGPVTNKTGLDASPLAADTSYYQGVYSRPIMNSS
Signal transducer and activator of transcription 3 (Homo sapiens), sequence (P40763 whole entry, looked up): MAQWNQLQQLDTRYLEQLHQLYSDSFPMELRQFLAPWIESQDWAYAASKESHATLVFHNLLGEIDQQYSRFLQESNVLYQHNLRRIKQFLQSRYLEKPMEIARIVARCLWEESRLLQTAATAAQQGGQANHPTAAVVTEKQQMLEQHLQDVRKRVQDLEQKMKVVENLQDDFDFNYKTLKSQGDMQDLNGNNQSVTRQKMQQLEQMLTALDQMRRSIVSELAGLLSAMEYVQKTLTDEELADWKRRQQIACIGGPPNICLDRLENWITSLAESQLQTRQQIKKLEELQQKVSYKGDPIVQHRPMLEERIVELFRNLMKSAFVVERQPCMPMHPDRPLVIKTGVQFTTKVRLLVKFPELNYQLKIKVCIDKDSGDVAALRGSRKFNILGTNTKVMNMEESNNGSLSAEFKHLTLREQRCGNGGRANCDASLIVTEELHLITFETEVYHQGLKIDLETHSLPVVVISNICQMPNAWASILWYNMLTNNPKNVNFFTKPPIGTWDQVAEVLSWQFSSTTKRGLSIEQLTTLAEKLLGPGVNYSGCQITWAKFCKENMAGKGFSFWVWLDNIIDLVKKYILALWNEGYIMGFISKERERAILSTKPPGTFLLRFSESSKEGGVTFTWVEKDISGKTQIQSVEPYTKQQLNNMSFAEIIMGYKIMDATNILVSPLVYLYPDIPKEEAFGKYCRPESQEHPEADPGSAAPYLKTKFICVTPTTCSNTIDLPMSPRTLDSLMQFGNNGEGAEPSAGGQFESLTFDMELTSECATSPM
Transcription factor Sp1 (Homo sapiens), sequence (P08047 whole entry, looked up): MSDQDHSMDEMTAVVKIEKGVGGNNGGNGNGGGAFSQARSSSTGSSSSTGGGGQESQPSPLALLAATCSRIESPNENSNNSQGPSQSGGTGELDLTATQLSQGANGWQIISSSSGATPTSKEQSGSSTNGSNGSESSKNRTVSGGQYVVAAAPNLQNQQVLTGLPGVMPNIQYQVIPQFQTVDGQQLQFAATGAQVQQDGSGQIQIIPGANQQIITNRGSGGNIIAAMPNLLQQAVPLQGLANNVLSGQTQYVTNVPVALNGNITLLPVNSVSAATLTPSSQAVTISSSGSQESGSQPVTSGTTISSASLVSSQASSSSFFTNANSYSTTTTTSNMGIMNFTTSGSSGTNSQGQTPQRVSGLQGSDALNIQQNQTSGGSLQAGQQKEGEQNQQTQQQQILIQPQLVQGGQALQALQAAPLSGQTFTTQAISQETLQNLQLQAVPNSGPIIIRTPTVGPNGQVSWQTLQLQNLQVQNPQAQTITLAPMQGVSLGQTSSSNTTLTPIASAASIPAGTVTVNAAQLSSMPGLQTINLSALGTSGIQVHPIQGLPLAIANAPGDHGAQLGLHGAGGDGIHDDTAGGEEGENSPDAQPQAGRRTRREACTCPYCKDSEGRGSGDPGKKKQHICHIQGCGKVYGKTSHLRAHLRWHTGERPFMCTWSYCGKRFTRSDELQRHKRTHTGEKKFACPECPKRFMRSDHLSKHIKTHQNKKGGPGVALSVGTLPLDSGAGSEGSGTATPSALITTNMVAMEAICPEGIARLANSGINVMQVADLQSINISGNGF

CC(C)C#N
active: [18] 27.6 µM
inactive: all other assays above

CCCCOC(=O)CCC(=O)OCCCC
inactive: all assays above

Cc1cc(C)c(C2=C(OC(=O)CC(C)(C)C)C3(CCCC3)OC2=O)c(C)c1
active: [1] 127 µM | [2] 28.5 µM | [3] 174 µM | [7] 104 µM | [12] 163 µM | [13] 168 µM | [16] 76 µM | [17] 104 µM | [18] 7.83 µM | [19] 88.6 µM
inactive: [4] | [5] | [6] | [8] | [9] | [10] | [11] | [14] | [15] | [20]

[Cl][Sb]([Cl])[Cl]
active: [3] 100 µM | [7] 140 µM | [17] 133 µM
inactive: all other assays above

O=[N+]([O-])O
inactive: all assays above

CCC1CCC(=O)O1 (stereo not given)
active: [18] 27.3 µM
inactive: all other assays above
